Assay results published in PubChem BioAssay (NCI).
Several values for one entry are separate records, joined by “and”; a condition that tells them apart may be missing. Equal entries are not always repeated. About 79,000 compounds went through this panel and 15% of them were active in at least one assay; those are over-represented in the sample as a whole. A structure can be active in one record and inactive in another. Activity calls are given as the source filed them. No stated cut-off is given here; in the data, active means growth inhibition above about 70%; inactive means the rest.

Columns and labels:
[1] = NCI Yeast Anticancer Drug Screen. Data for the rad52 strain (AID 147);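 further: 0% = growth of vehicle-treated control cultures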; settings: S. cerevisiae rad52 mutant growth inhibition, stronger effect = higher value
In short: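 Screen used a yeast mutant impaired in DNA repair. After compound exposure, growth was measured. Values reflect inhibition compared with vehicle-treated cells.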

[2] = NCI Yeast Anticancer Drug Screen. Data for the wt1 strain (AID 149);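 further: 0% = growth of vehicle-treated wt1 cultures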; settings: S. cerevisiae wt1 strain (SPY 50644) growth inhibition, stronger effect = higher value
In short: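 Compounds are added to wt1 yeast cultures. Growth is then measured. Inhibition is expressed relative to vehicle-treated controls.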

[3] = NCI Yeast Anticancer Drug Screen. Data for the rad50EPP+ strain (AID 151);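 further: 0% = growth of vehicle-treated control cultures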; settings: S. cerevisiae rad50 mutant strain, stronger effect = higher value
In short: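 Exposing the rad50EPP+ strain to each compound, growth was compared with vehicle-only cultures to give inhibition.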

[4] = NCI Yeast Anticancer Drug Screen. Data for the rad50 strain (AID 155);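 further: 0% = growth of vehicle-only cultures of the same strain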; settings: S. cerevisiae rad50 strain growth inhibition, stronger effect = higher value
In short: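 Inhibition values express reduced yeast growth in compound-treated cultures relative to vehicle-treated controls.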

[5] = NCI Yeast Anticancer Drug Screen. Data for the mec2-1 strain (AID 157); settings: S. cerevisiae mec2-1 strain, stronger effect = higher value
In short: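 Readout is yeast growth inhibition, normalised to vehicle-treated controls, in the mec2-1 strain exposed to compound.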

[6] = NCI Yeast Anticancer Drug Screen. Data for the rad14 strain (AID 159);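 further: 0% = growth of vehicle-treated control cultures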; settings: S. cerevisiae rad14 strain growth inhibition, stronger effect = higher value
In short: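 A mutant yeast strain defective in DNA damage repair is treated with compound; inhibition of its growth is scored against untreated, vehicle-exposed cultures.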

[7] = NCI Yeast Anticancer Drug Screen. Data for the sgs1 mgt1 strain (AID 161);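 further: 0% = growth of cultures given vehicle only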; settings: S. cerevisiae sgs1 mgt1 strain, stronger effect = higher value
In short: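 This yeast growth screen uses a strain with defined DNA-repair lesions; compound-treated growth is compared with vehicle-treated growth.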

[8] = NCI Yeast Anticancer Drug Screen. Data for the CLN2oe strain (AID 163);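 further: 0% = growth of vehicle-only control cultures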; settings: S. cerevisiae CLN2oe strain, stronger effect = higher value
In short: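 Values reflect how much compound exposure reduced yeast growth, referenced to vehicle-exposed cells. Assay organism is a strain with a defined genetic change affecting cell-cycle control.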

[9] = NCI Yeast Anticancer Drug Screen. Data for the cln2 rad14 strain (AID 165);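 further: 0% = growth equal to vehicle treated cultures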; settings: S. cerevisiae cln2 rad14 strain, stronger effect = higher value
In short: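 Relative to vehicle controls, growth inhibition of compound-treated cln2 rad14 yeast was recorded.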

[10] = NCI Yeast Anticancer Drug Screen. Data for the bub3 strain (AID 167); settings: S. cerevisiae bub3 mutant strain, stronger effect = higher value
In short: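 Steps: expose the mutant yeast strain to compound; grow alongside vehicle-treated cultures; measure growth; express inhibition against the vehicle cultures.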

[11] = NCI Yeast Anticancer Drug Screen. Data for the mlh1 strain (AID 171);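 further: 0% = growth of vehicle-treated control cultures of the same strain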; settings: S. cerevisiae mlh1 strain growth inhibition, stronger effect = higher value
In short: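 Steps: expose the defined-mutant yeast strain to compound; expose a parallel culture to vehicle; measure growth; express compound effect as inhibition relative to the vehicle culture.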

[12] = NCI Yeast Anticancer Drug Screen. Data for the sgs1 strain (AID 173);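 further: 0% = growth of vehicle-only control cultures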; settings: S. cerevisiae sgs1 mutant, stronger effect = higher value
In short: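 Treat defined-mutant yeast with compound; measure growth; calculate inhibition relative to vehicle-treated cells.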

[13] = NCI Yeast Anticancer Drug Screen. Data for the mlh1 rad18 strain (AID 175); settings: S. cerevisiae mlh1 rad18 strain growth inhibition, stronger effect = higher value
In short: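 Test agents were incubated with a yeast strain of defined genotype (DNA damage repair defect). Inhibition of growth was derived by comparison with vehicle-exposed cultures.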

[14] = NCI Yeast Anticancer Drug Screen. Data for the rad18 strain (AID 177); settings: S. cerevisiae rad18 mutant growth inhibition, stronger effect = higher value
In short: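 A genetically defined yeast mutant impaired in DNA damage repair was treated with test compounds, then its growth was measured against cultures receiving vehicle alone.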

[15] = NCI Yeast Anticancer Drug Screen. Data for the wt2 strain (AID 169);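 further: 0% = growth of vehicle-treated yeast cultures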; settings: S. cerevisiae wt2 strain growth inhibition, stronger effect = higher value
In short: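 Values express reduction in yeast growth under compound treatment, referenced to vehicle-treated cells.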

[16] = at 5.0 µM (retest, dose inferred, filed as 0.5)
[17] = at 50.0 µM (retest, dose inferred, filed as 5.0)

Measured: growth inhibition

CCCCCCCCCCCCCCCCCCNC(=S)/N=C\C1=C(O)c2ccccc2C1=O
inactive: [1]; at 1.2 µM 17% | [1]; at 3.7 µM 4% | [1]; at 11.0 µM 12% | [1]; at 33.0 µM 17% | [1]; at 100.0 µM 19% | [2]; at 1.2 µM -44% | [2]; at 3.7 µM -2% | [2]; at 11.0 µM -5% | [2]; at 33.0 µM -5% | [2]; at 100.0 µM -3% | [3]; at 1.2 µM -6% | [3]; at 3.7 µM 7% | [3]; at 11.0 µM 26% | [3]; at 33.0 µM 42% | [3]; at 100.0 µM 60% | [4]; at 1.2 µM -1% | [4]; at 3.7 µM 0% | [4]; [16] 5% | [4]; at 11.0 µM 0% | [4]; at 33.0 µM 4% | [4]; at 50.0 µM 60% | [4]; at 100.0 µM 9% | [5]; at 1.2 µM -3% | [5]; at 3.7 µM -1% | [5]; [16] -16% | [5]; at 11.0 µM -5% | [5]; at 33.0 µM 2% | [5]; [17] 37% | [5]; at 50.0 µM 36.7% | [5]; at 100.0 µM 2% | [6]; at 1.2 µM 0% | [6]; at 3.7 µM 3% | [6]; at 11.0 µM 7% | [6]; at 33.0 µM 10% | [6]; at 100.0 µM 11% | [7]; [16] -13% | [7]; [17] 18% | [8]; at 1.2 µM -10% | [8]; at 3.7 µM -7% | [8]; at 11.0 µM -5% | [8]; at 33.0 µM -13% | [8]; at 100.0 µM -4% | [9]; [16] 33% | [9]; [17] -10% | [9]; at 50.0 µM 25.7% | [10]; at 1.2 µM -5% | [10]; at 3.7 µM -9% | [10]; [16] -2% | [10]; at 11.0 µM -4% | [10]; at 33.0 µM -3% | [10]; at 50.0 µM 69.7% | [10]; at 100.0 µM 52% | [11]; at 1.2 µM -1% | [11]; at 3.7 µM -1% | [11]; at 11.0 µM -3% | [11]; at 33.0 µM -2% | [11]; at 100.0 µM -1% | [12]; at 1.2 µM 0% | [12]; at 3.7 µM 6% | [12]; at 11.0 µM 13% | [12]; at 33.0 µM 15% | [12]; at 100.0 µM 30% | [13]; [16] -13% | [13]; [17] 63% | [13]; at 50.0 µM 53% | [14]; at 1.2 µM 8% | [14]; at 3.7 µM 11% | [14]; at 11.0 µM 22% | [14]; at 33.0 µM 30% | [14]; at 100.0 µM 26%
active: [4]; [17] 86% | [7]; at 50.0 µM 71% | [10]; [17] 84%

CC(C)c1cccc(O)c(=O)c1
active: [1]; at 100.0 µM 99% | [2]; at 100.0 µM 98% | [3]; at 100.0 µM 98% | [4]; at 50.0 µM 98.5% and 92.5% | [4]; at 100.0 µM 98% | [5]; at 50.0 µM 99% and 94.2% | [5]; at 100.0 µM 98% | [6]; at 33.0 µM 74% | [6]; at 100.0 µM 99% | [7]; at 50.0 µM 93.9% and 93.2% | [9]; at 50.0 µM 96.3% and 89.7% | [10]; at 50.0 µM 99.3% and 93.2% | [10]; at 100.0 µM 98% | [11]; at 100.0 µM 99% | [13]; at 50.0 µM 98.4% and 91.7% | [14]; at 100.0 µM 98%
18% (inactive) and 99% (active): [10]; [17]
47% (inactive) and 100% (active): [5]; [17]
36% (inactive) and 99% (active): [7]; [17]
12% (inactive) and 99% (active): [9]; [17]
40% (inactive) and 99% (active): [13]; [17]
inactive: [1]; at 1.2 µM 2% | [1]; at 3.7 µM -3% | [1]; at 11.0 µM 0% | [1]; at 33.0 µM 18% | [2]; at 1.2 µM -1% | [2]; at 3.7 µM -1% | [2]; at 11.0 µM -1% | [2]; at 33.0 µM 38% | [3]; at 1.2 µM 5% | [3]; at 3.7 µM 8% | [3]; at 11.0 µM -20% | [3]; at 33.0 µM 13% | [4]; at 1.2 µM -7% | [4]; at 3.7 µM -9% | [4]; [16] -1% and 2% | [4]; at 11.0 µM -8% | [4]; at 33.0 µM 27% | [5]; at 1.2 µM -1% | [5]; at 3.7 µM 2% | [5]; [16] -43% and 0% | [5]; at 11.0 µM 6% | [5]; at 33.0 µM 47% | [6]; at 1.2 µM 6% | [6]; at 3.7 µM 4% | [6]; at 11.0 µM 9% | [7]; [16] -2% and 9% | [9]; [16] -4% and 4% | [10]; at 1.2 µM 5% | [10]; at 3.7 µM -2% | [10]; [16] -7% and 0% | [10]; at 11.0 µM -4% | [10]; at 33.0 µM 13% | [11]; at 1.2 µM -6% | [11]; at 3.7 µM -1% | [11]; at 11.0 µM 2% | [11]; at 33.0 µM 46% | [13]; [16] -3% and 7% | [14]; at 1.2 µM -6% | [14]; at 3.7 µM 1% | [14]; at 11.0 µM 2% | [14]; at 33.0 µM 18%
52% (inactive) and 99% (active): [4]; [17]

O=C(N/N=C\c1c(Cl)cccc1Cl)N/N=C/c1c(Cl)cccc1Cl
inactive: [1]; at 1.2 µM 14% | [1]; at 3.7 µM 14% | [1]; at 11.0 µM 23% | [1]; at 33.0 µM 22% | [1]; at 100.0 µM 25% | [2]; at 1.2 µM -2% | [2]; at 3.7 µM 8% | [2]; at 11.0 µM 4% | [2]; at 33.0 µM 17% | [2]; at 100.0 µM 29% | [4]; at 1.2 µM 14% | [4]; at 3.7 µM 12% | [4]; [16] 30% | [4]; at 11.0 µM 21% | [4]; at 33.0 µM 14% | [4]; at 50.0 µM -7.7% | [4]; at 100.0 µM 5% | [5]; at 1.2 µM 21% | [5]; at 3.7 µM 25% | [5]; [16] 35% | [5]; at 11.0 µM 12% | [5]; at 33.0 µM 0% | [5]; at 50.0 µM -13.8% | [5]; at 100.0 µM 3% | [6]; at 1.2 µM -4% | [6]; at 3.7 µM -21% | [6]; at 11.0 µM 8% | [6]; at 33.0 µM -7% | [6]; at 100.0 µM -12% | [7]; [16] -13% | [7]; [17] 29% | [7]; at 50.0 µM 9.15% | [8]; at 1.2 µM -8% | [8]; at 3.7 µM -12% | [8]; at 11.0 µM -21% | [8]; at 33.0 µM -8% | [8]; at 100.0 µM -10% | [9]; [16] 49% | [9]; at 50.0 µM 13.7% | [10]; at 1.2 µM 6% | [10]; at 3.7 µM 11% | [10]; [16] 36% | [10]; at 11.0 µM -3% | [10]; at 33.0 µM 0% | [10]; [17] 58% | [10]; at 50.0 µM 12.2% | [10]; at 100.0 µM 1% | [15]; at 1.2 µM 11% | [15]; at 3.7 µM 7% | [15]; at 11.0 µM 7% | [15]; at 33.0 µM -3% | [15]; at 100.0 µM 17% | [11]; at 1.2 µM -13% | [11]; at 3.7 µM -7% | [11]; at 11.0 µM -3% | [11]; at 33.0 µM -9% | [11]; at 100.0 µM -8% | [12]; at 1.2 µM 8% | [12]; at 3.7 µM 1% | [12]; at 11.0 µM 19% | [12]; at 33.0 µM 10% | [12]; at 100.0 µM 5% | [13]; [16] 38% | [13]; at 50.0 µM 55.9% | [14]; at 1.2 µM -10% | [14]; at 3.7 µM 1% | [14]; at 11.0 µM -11% | [14]; at 33.0 µM -10% | [14]; at 100.0 µM -13%
active: [4]; [17] 97% | [5]; [17] 98% | [9]; [17] 70% | [13]; [17] 88%
